The values that follow come from the antibiotic and cytotoxicity screens of Wong et al. (2023).

Each structure is given as a SMILES string. Out of some 39,000 compounds screened, about 500 (1.3%) were called active. Shown is part of a subset that was picked to be rich in actives.

The subject of the assay is S. aureus RN4220. The experiment in a line: growth inhibition call (relative growth <= 0.2). Conditions: 50 µM.
For the molecule `C[C@H]1CN([C@@H](C)CO)C(=O)Cc2cc(NC(=O)CCCCCC(=O)Nc3ccccc3N)ccc2O[C@H]1CN(C)Cc1ccc(C(F)(F)F)cc1`, the growth inhibition call is “inactive”.

As to `CCC1OC(=O)C(C)C(=O)C(C)C(OC2OC(C)CC(N(C)C)C2O)C(C)(OC)CC(C)C(=O)C(C)C2N(CCCCn3cnc(-c4cccnc4)c3)C(=O)OC12C` (centres undefined), the growth inhibition call is “active”.

On to `O=C(C[C@@H]1CC[C@@H]2[C@H](COC[C@@H](O)CN2S(=O)(=O)c2ccc(Cl)cc2)O1)NCC1CCCCC1`, for which the growth inhibition call was “inactive”.

In the case of `O=C(C[C@@H]1CC[C@H]2[C@@H](COC[C@H](O)CN2C(=O)Nc2ccc(Cl)c(Cl)c2)O1)NCc1ccc(Cl)c(Cl)c1`, the growth inhibition call was “active”.

Take `C[C@@H]1CN([C@H](C)CO)C(=O)Cc2cc(NC(=O)CCC(F)(F)F)ccc2O[C@H]1CN(C)S(=O)(=O)c1cn(C)cn1`: the growth inhibition call is “inactive”.

For `CCC(=O)Nc1ccc2ccccc2c1`, the growth inhibition call is “inactive”.

For the molecule `C[C@H]1OC(=O)c2c(O)ccc(O)c2[C@H]1O`, the growth inhibition call is “inactive”.

Turning to `Cc1ccc(S(=O)(=O)N(C)C[C@@H]2Oc3ccc(N(C)C)cc3CC(=O)N([C@@H](C)CO)C[C@@H]2C)cc1`, the growth inhibition call was “inactive”.

`Cc1nn(C)c(COc2ccc(N3CCN(S(=O)(=O)N(C)C)CC3)cc2)c1-c1cccc2c(CCCOc3cccc4ccccc34)c(C(=O)O)n(CCN3CCNCC3)c12`: the growth inhibition call was “inactive”.

As to `CCC=C(C(=O)NC1C(=O)N2C(C(=O)OCOC(=O)C(C)(C)C)=C(COC(N)=O)CSC12)c1csc(N)n1.Cl` (centres undefined), the growth inhibition call was “inactive”.

For the molecule `C[C@@H]1CN([C@H](C)CO)C(=O)CCCn2nncc2CO[C@H]1CN(C)C(=O)Nc1ccnc(N2CCOCC2)c1`, the growth inhibition call was “inactive”.

`O=S1(=O)C[C@@H]2NC(=S)N[C@@H]2C1`: the growth inhibition call is “inactive”.

For `CS(=O)(=O)N1CCC2(CC1)OCCO2`, the growth inhibition call is “inactive”.

Consider `C[C@]1(C(=O)NCC(F)(F)F)c2ccccc2C(=O)N(Cc2cc(C(F)(F)F)cc(C(F)(F)F)c2)[C@H]1c1ccc(CO)cc1`, for which the growth inhibition call was “inactive”.

For the molecule `CCC[C@@H]1C[C@@H](C(=O)N[C@@H]([C@H]2O[C@H](SC)[C@H](OP(=O)(O)O)[C@@H](O)[C@H]2O)[C@H](C)Cl)N(C)C1`, the growth inhibition call was “inactive”.

As to `NNCCc1ccccc1`, the growth inhibition call was “active”.

For `O=C(CN1CCOCC1)N/N=C/c1ccc([N+](=O)[O-])o1`, the growth inhibition call is “active”.

Turning to `C[C@@H]1CCCCO[C@H](CN(C)S(=O)(=O)c2cccs2)[C@@H](C)CN([C@@H](C)CO)C(=O)c2cc(NC(=O)CCC(F)(F)F)ccc2O1`, the growth inhibition call was “inactive”.

Regarding `CC(C)NC(=O)Nc1cccc2c1O[C@@H](CN(C)S(=O)(=O)c1ccc(F)cc1)[C@H](C)CN([C@@H](C)CO)C2=O`, the growth inhibition call is “inactive”.

With `Cc1nccn1-c1ccc(CN)cc1`, the growth inhibition call is “inactive”.

As for `NC(=O)[C@H]1[C@@H]2C(=O)O[C@@H](c3ccccc3)[C@@H](c3ccccc3)N2[C@@H](c2ccccc2OCCO)[C@]12C(=O)Nc1ccc(C#CC3=CCCCC3)cc12`, the growth inhibition call is “inactive”.

`COc1ccc(S(=O)(=O)N[C@H]2CC[C@H](CCNC(=O)CN3CCOCC3)O[C@@H]2CO)cc1`: the growth inhibition call is “inactive”.

With `CC1(C)C(C(=O)O)N2C(=O)CC2S1(=O)=O` (centres undefined), the growth inhibition call is “inactive”.

For the molecule `CC(=O)N1[C@H](CO)[C@H](c2ccccc2)[C@H]1CNC(=O)CN1CCOCC1`, the growth inhibition call was “inactive”.

Take `CCn1cc(C(=O)O)c(=O)c2cc(F)c(N3CCNC(C)C3)c(F)c21.Cl` (centres undefined): the growth inhibition call is “active”.

For `O=C(Nc1ccc(C(F)(F)F)cc1)Nc1cccc(Cl)c1`, the growth inhibition call was “inactive”.

As to `NCC1OC(OC2C(N)CC(N)C(OC3OC(CO)C(O)C(N)C3O)C2O)C(N)CC1O` (centres undefined), the growth inhibition call is “active”.

As for `C[C@H](CO)N1C[C@H](C)[C@H](CN(C)S(C)(=O)=O)Oc2ncc(C#CC(C)(C)O)cc2C1=O`, the growth inhibition call was “inactive”.

On to `O=C(C[C@@H]1CC[C@H]2[C@@H](COC[C@H](O)CN2C(=O)Nc2ccc(Cl)cc2)O1)NCCc1ccncc1`, for which the growth inhibition call is “inactive”.

`CCOC(=O)CSc1nnc2c3sc4nc(N5CCOCC5)c5c(c4c3ncn12)CC(C)(C)OC5`: the growth inhibition call is “inactive”.

As to `C[C@@H]1CN([C@H](C)CO)C(=O)c2cccc(NC(=O)Nc3ccc(F)cc3)c2O[C@@H]1CN(C)C(=O)Nc1ccc(C(F)(F)F)cc1`, the growth inhibition call was “inactive”.

For `C[C@H]1CN([C@@H](C)CO)C(=O)c2c(c3ccccc3n2C)-c2ccccc2CO[C@H]1CN(C)Cc1ccc(C(=O)O)cc1`, the growth inhibition call was “inactive”.

With `O=C(Cn1cnnn1)NC1C(=O)N2C(C(=O)O)=C(CSc3nncs3)CSC12` (centres undefined), the growth inhibition call is “active”.

Turning to `N=C(N)NCCC[C@@H](NC(=O)CC1(CC(=O)N2CCN([C@H]3c4ccccc4NC(=O)c4ccccc43)CC2)CCCC1)C(=O)NCCn1c(=O)n(-c2ccccc2)n(-c2ccccc2)c1=O`, the growth inhibition call was “active”.

Regarding `CS(=O)(=O)c1ccc(C(O)C(CO)NC(=O)C(Cl)Cl)cc1` (centres undefined), the growth inhibition call was “inactive”.

As to `Cn1cnc(CCNC(=O)C[C@@H]2CC[C@H]3[C@@H](COC[C@H](O)CN3C(=O)Nc3ccc(C(F)(F)F)cc3)O2)c1`, the growth inhibition call was “inactive”.

For `Cc1nn(C)cc1NC(=O)C[C@H]1CC[C@@H]2[C@H](COc3ccc(NC(=O)C4CCOCC4)cc3C(=O)N2C)O1`, the growth inhibition call was “inactive”.

`CO[C@@H]1CN(C)C(=O)c2cc(NC(=O)C3CC3)ccc2OC[C@H](C)N(C(=O)CN2CCOCC2)C[C@H]1C`: the growth inhibition call is “inactive”.

For `CC(=O)N(C)C[C@H]1Oc2ncc(C#C[C@@H](C)O)cc2C(=O)N([C@@H](C)CO)C[C@@H]1C`, the growth inhibition call is “inactive”.

Take `C[C@H](CO)N1C[C@H](C)[C@@H](CN(C)Cc2ccc(-c3ccccc3)cc2)Oc2c(NS(=O)(=O)c3ccc(F)cc3)cccc2C1=O`: the growth inhibition call was “inactive”.

In the case of `CN1C=C(C(=O)OCCS(C)(=O)=O)C(C(=O)OCCS(C)(=O)=O)=CC(CCCO)=C[C@@H]1C1CC1`, the growth inhibition call is “inactive”.

For `CC1(C)S[C@@H]2[C@H](NC(=O)[C@H](NC(=O)N3CCNC3=O)c3ccccc3)C(=O)N2[C@H]1C(=O)O`, the growth inhibition call was “inactive”.

As for `C=C1C[C@@]23CC[C@@H]4[C@@](C)(CCC[C@@]4(C)C(=O)OC)[C@H]2CC[C@@H]1C3`, the growth inhibition call is “inactive”.

On to `C[C@H]1CN([C@@H](C)CO)C(=O)CCCn2nncc2CO[C@@H]1CN(C)S(=O)(=O)c1ccc2c(c1)OCCCO2`, for which the growth inhibition call is “inactive”.

As for `C[C@@H]1CN([C@@H](C)CO)C(=O)c2cc(NS(=O)(=O)c3cn(C)cn3)ccc2O[C@@H]1CN(C)S(=O)(=O)c1cccs1`, the growth inhibition call was “inactive”.

On to `C[C@H](CO)N1C[C@H](C)[C@H](CN(C)S(=O)(=O)c2cn(C)cn2)Oc2c(NS(=O)(=O)c3ccc(F)cc3)cccc2C1=O`, for which the growth inhibition call was “inactive”.

Take `CCC(C)C1OC2(C=CC1C)CC1CC(CC=C(C)C(OC3CC(OC)C(OC4CC(OC)C(NC(C)=O)C(C)O4)C(C)O3)C(C)C=CC=C3COC4C(O)C(C)=CC(C(=O)O1)C34O)O2` (centres undefined): the growth inhibition call is “inactive”.

Take `O=C(OCc1ccccc1)c1cccnc1`: the growth inhibition call was “inactive”.

In the case of `CNC1C(OC2C(OC3C(O)C(O)C(NC(=N)N)C(O)C3NC(=N)N)OC(C)C2(O)C=O)OC(CO)C(O)C1O.O=S(=O)(O)O` (centres undefined) [STREPTOMYCIN SULFATE [5mM; 10% aq DMSO + 5mM ethanolamine]], the growth inhibition call is “active”.

Turning to `COc1cccc2c1C(=O)c1c(O)c3c(c(O)c1C2=O)C[C@@](O)(C(C)=O)C[C@@H]3O[C@H]1C[C@H](N)[C@H](O)[C@H](C)O1`, the growth inhibition call was “active”.

For the molecule `CN1CC2(CCN(C(=O)[C@H]3CCC(=O)N3)CC2)COc2ccccc2S1(=O)=O`, the growth inhibition call was “inactive”.

As for `CS(=O)(=O)N1CCn2cc(Cn3cncn3)nc2C1`, the growth inhibition call is “inactive”.

As for `Cc1noc(C)c1NC(=O)Nc1ccc2c(c1)C(=O)N([C@H](C)CO)C[C@@H](C)[C@H](CN(C)C(=O)Nc1ccc(C(F)(F)F)cc1)O2`, the growth inhibition call was “inactive”.

In the case of `CO[C@@H]1[C@@H](O[C@@H]2O[C@H](C)[C@@H](O[C@H]3C[C@@](C)(O)[C@@H](O)[C@H](C)O3)[C@H](N(C)C)[C@H]2O)[C@@H](CC=O)C[C@@H](C)[C@@H](O[C@H]2CC[C@H](N(C)C)[C@@H](C)O2)/C=C/C=C/C[C@@H](C)OC(=O)C[C@H]1O`, the growth inhibition call was “active”.

Turning to `CO/N=C(\C(=O)N[C@@H]1C(=O)N2C(C(=O)O)=C(C[n+]3ccn4ncccc43)CS[C@H]12)c1nsc(N)n1`, the growth inhibition call was “inactive”.

Consider `COc1ccc(S(=O)(=O)N(C)C[C@@H]2Oc3cc(C4=CCCC4)ccc3S(=O)(=O)N([C@@H](C)CO)C[C@@H]2C)cc1`, for which the growth inhibition call is “inactive”.

Turning to `CO[C@@H](CN(C)C(=O)Nc1ccc(C(F)(F)F)cc1)[C@H](C)CN(Cc1ccccc1Cl)[C@@H](C)CO`, the growth inhibition call is “inactive”.

`CN(C)[C@@H]1C(=O)[C@@H](C(N)=O)C(=O)[C@@]2(O)C(=O)[C@H]3C(=O)c4c(O)cccc4C[C@H]3C[C@@H]12`: the growth inhibition call is “inactive”.

As for `CC(=O)NCC1CN(c2ccc(N3CCOCC3)c(F)c2)C(=O)O1` (centres undefined), the growth inhibition call is “active”.

Consider `C[C@H](CO)N1C[C@H](C)[C@H](CN(C)C(=O)CN(C)C)Oc2cc(C#Cc3ccc(F)cc3)ccc2S1(=O)=O`, for which the growth inhibition call was “inactive”.

As to `CO[C@H]1O[C@H](CO)[C@@H](OC(=O)Nc2ccc(Br)cc2)[C@@H]2OC(=O)[C@H](Cc3cccc(Br)c3)C/C=C/C[C@@H](Cc3cccc(Br)c3)C(=O)O[C@@H]12`, the growth inhibition call is “inactive”.

As to `CCCNC(=O)N1[C@@H]2c3cccc(=O)n3C[C@H]1[C@H](CO)[C@H]2C(=O)NCC(F)(F)F`, the growth inhibition call was “inactive”.

For the molecule `Cc1noc(C)c1NC(=O)Nc1ccc2c(c1)C(=O)N([C@@H](C)CO)C[C@H](C)[C@H](CN(C)C(=O)NC1CCCCC1)OCCCC[C@@H](C)O2`, the growth inhibition call is “inactive”.

As to `COCC(=O)N(C)C[C@@H]1Oc2cc(C#CCN(C)C)ccc2S(=O)(=O)N([C@H](C)CO)C[C@@H]1C`, the growth inhibition call was “inactive”.
